Screening results from PubChem BioAssay.
This is a sample that favours compounds with a hit; in the whole collection about 11% have one here.
ALDH1A1 block: qHTS Assay for Inhibitors of Aldehyde Dehydrogenase 1 (ALDH1A1); Aldehyde dehydrogenase 1A1 (Homo sapiens), P00352; Purified ALDH1A1, NADH fluorescence, propionaldehyde substrate; Potency, µM (top dose mostly 75.3 µM), hits mostly inhibitors; 7.3% of 220,000 active
Target sequence (P00352 whole entry, looked up): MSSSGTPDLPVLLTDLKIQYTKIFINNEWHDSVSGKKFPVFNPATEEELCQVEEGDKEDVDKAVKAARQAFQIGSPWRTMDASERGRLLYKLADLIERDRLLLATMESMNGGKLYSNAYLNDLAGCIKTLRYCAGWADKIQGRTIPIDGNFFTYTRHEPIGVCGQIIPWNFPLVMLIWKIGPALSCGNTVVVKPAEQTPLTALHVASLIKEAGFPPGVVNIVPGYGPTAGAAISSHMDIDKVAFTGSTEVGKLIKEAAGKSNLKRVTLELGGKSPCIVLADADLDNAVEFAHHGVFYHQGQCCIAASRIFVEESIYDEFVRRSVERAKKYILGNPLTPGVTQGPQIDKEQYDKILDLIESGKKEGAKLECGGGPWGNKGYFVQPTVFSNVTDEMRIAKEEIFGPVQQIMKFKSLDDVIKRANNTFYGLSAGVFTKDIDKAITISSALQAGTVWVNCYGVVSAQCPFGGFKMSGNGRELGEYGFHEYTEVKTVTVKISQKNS
PNC assembly inh: High Content Assay for Compounds that inhibit the Assembly of the Perinucleolar Compartment; 3.1% of 140,000 active; activity change (PNC), negative = inhibition, % at 10 µM; PC3M PTB-GFP, PNC prevalence imaging, 16 h; active compounds read low;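 active means readout at or below -70, meaning at least 70% loss of cells showing the perinucleolar compartment, a nuclear body marking cancer cells; inconclusive means readout between -30 and a set limit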
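Compounds are pinned in duplicate onto adhered PC3M cells stably expressing GFP-tagged PTB and incubated 16 h at 37 C. Cells are then fixed, nuclei stained with Hoechst, and PNC-positive cells counted.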
HPGD inh: qHTS Assay for Inhibitors of HPGD (15-Hydroxyprostaglandin Dehydrogenase). 15-hydroxyprostaglandin dehydrogenase [NAD(+)] (Homo sapiens), P15428. purified HPGD, NADH fluorescence kinetic, PGE2 substrate. Potency, µM, actives largely listed as inhibitors. 4.3% of 150,000 active
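20 nM HPGD preincubated 15 min at room temperature with compound in 50 mM Tris-HCl pH 8, 0.01% Tween 20. Started with 1 mM NAD+ and 30 uM prostaglandin E2; NADH fluorescence (360/450 nm) read 5 times over 30-s intervals, last minus first.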
Each line names hits and unclear results; the compound was inactive in the other large screens. Unless noted, the call rests on the fitted dose curve; in most records, active means well fitted inhibition curve with a large enough effect (not every such curve was filed as active); inconclusive means small, poorly fitted or top-dose-only effect, or another doubt; inactive means no such curve, though single readings can be large or run the other way.

CCN(CC)S(=O)(=O)c1cccc(C(=O)N/N=C/c2ccccc2OCC(=O)O)c1	none (no result: PNC assembly inh, HPGD inh)
Cc1cnc(CNc2nc(-c3cccc(NS(C)(=O)=O)c3)nc3ccccc23)cn1	none (no result: PNC assembly inh, HPGD inh)
O=C1NC(=O)C(Nc2cccc3ccccc23)S1 (configuration not stated)	HPGD inh inconclusive
O=C1CC(N2CCN(c3ncccn3)CC2)C(=O)N1CCc1ccccc1 (configuration not stated)	none (no result: PNC assembly inh, HPGD inh)
CC(CC(=O)NCC1CCCO1)c1ccccc1 (configuration not stated)	HPGD inh 15.8µM
CCc1ccc2nc(Nc3ccc(OC)cc3OC)c(C#N)cc2c1	none (no result: PNC assembly inh, HPGD inh)
COc1ccc(Cl)cc1NC(=S)N1CCN(C(=O)c2ccco2)CC1	ALDH1A1 block inconclusive
Nc1nc(SCC(=O)Nc2ccc(Cl)cn2)n[nH]1	none (no result: PNC assembly inh, HPGD inh)
COC(=O)Cc1nnc(NC(=O)C(C)C)s1	PNC assembly inh inconclusive
CC(C)Cn1c(SC(C)C(=O)Nc2ccc3c(c2)OCCO3)nc2ccccc2c1=O (configuration not stated)	ALDH1A1 block 16µM
O=S(=O)(c1ccccc1)c1nc(-c2ccco2)oc1NCCCN1CCOCC1	ALDH1A1 block 8.91µM
O=C(O)CN1CCCCC1	none (no result: PNC assembly inh, HPGD inh)
O=C(Oc1ccc(C(=S)N2CCOCC2)cc1Br)c1ccccc1F	ALDH1A1 block 25.1µM, HPGD inh 31.6µM
O=C(O)CSc1ccc2ccccc2n1	PNC assembly inh inconclusive
O=C(CSc1nnc(Cc2cccs2)n1C1CCCCC1)N1CCCc2ccccc21	ALDH1A1 block 3.55µM, PNC assembly inh inconclusive
CCOC(=O)/C=C1\NC(C)(C)Cc2cc(OC)c(OC)cc21	none
Cc1c(N=C=O)cccc1N=C=O	none (no result: PNC assembly inh)
O=C(NC1CC(=O)c2sccc21)c1ccc(Cl)cc1Cl (configuration not stated)	none (no result: PNC assembly inh, HPGD inh)
Fc1ccc(N2CCN(C(c3cccs3)c3nnnn3CCc3ccccc3)CC2)cc1 (configuration not stated)	ALDH1A1 block 1µM
COc1cccc(-n2c(N)c(-c3nc4ccccc4[nH]3)sc2=S)c1	ALDH1A1 block 28.2µM (no result: PNC assembly inh, HPGD inh)
COC(=O)[C@@H]1C[C@H]1[C@@H](NC(=O)c1cnccn1)c1ccccc1	none (no result: PNC assembly inh)
Cc1ccccc1-n1c(C)cc(/C=C(\C#N)C(=O)NCC2CCCO2)c1C (configuration not stated)	ALDH1A1 block 14µM
C=CCn1c(=O)/c(=C/c2ccc(Cl)cc2)s/c1=C(/C#N)c1nnc2n1CCCCC2	ALDH1A1 block inconclusive, HPGD inh 25µM
CCCCn1c(=O)c(-[n+]2ccccc2)c([O-])c2ccccc21	ALDH1A1 block 14µM
COc1cc(/C=N/NC(=O)c2ccccc2)ccc1O	none (no result: PNC assembly inh, HPGD inh)
COc1ccc(OCCC(=O)NCCN2CCOCC2)cc1	none (no result: PNC assembly inh, HPGD inh)
O=C(c1ccc(Cl)cc1)N1CCN(c2cc(=O)[nH]nc2-c2ccccc2)CC1	none
O=C(N/N=C\c1ccc(Cl)cc1)c1sccc1-n1cccc1	none
COc1ccc(-c2nc(SC(CC(=O)NCCN3CCOCC3)c3cccs3)n[nH]2)cc1 (configuration not stated)	none (no result: PNC assembly inh, HPGD inh)
NNC(=O)c1nnn(-c2nonc2N)c1-c1cccs1	ALDH1A1 block 11µM
O=C(NCc1ccccc1)c1csc2c1CCCC2	none (no result: PNC assembly inh, HPGD inh)
CNC(=O)C1=C(C)NC(=S)NC1c1cccs1 (configuration not stated)	none (no result: PNC assembly inh, HPGD inh)
Cc1cnc(C(=O)Nc2cccc(S(=O)(=O)N(C)C)c2)cn1	ALDH1A1 block inconclusive
COc1ccc(C)cc1NC(=O)COC(=O)C1CC1	PNC assembly inh inconclusive
Cc1cc(C)c(S(=O)(=O)N(C)c2ccccc2)c(C)c1	none (no result: PNC assembly inh, HPGD inh)
C=CCNC(=O)/C(C#N)=C/c1ccc(OS(=O)(=O)c2ccc(C)cc2)c(OC)c1	ALDH1A1 block 25µM, HPGD inh 28µM
COC(=O)CSc1c(-c2ccccc2)c2cc(Cl)ccc2[nH]c1=O	ALDH1A1 block inconclusive
Cc1cc(=O)oc2cc(O)c(N=Nc3ccccc3)cc12	none (no result: PNC assembly inh, HPGD inh)
COc1cc(/C=N/NC(N)=S)ccc1OCC(=O)Nc1ccc(C)c(C)c1	ALDH1A1 block inconclusive, HPGD inh inconclusive
NC1(C(=O)O)CC(C(=O)O)C1 (configuration not stated)	none (no result: PNC assembly inh)
CC(=O)NCCNc1cc(-c2ccccc2C)ncn1	none (no result: PNC assembly inh, HPGD inh)
Cc1ccc(S(=O)(=O)NNC(=O)c2cnn(-c3ccccc3)c2-n2cccc2)cc1	ALDH1A1 block 0.18µM
Cc1ccc(NC(=O)CCN2C(=O)CSC2=O)cc1	none
O=c1c2ccccc2c(C=NCc2ccccn2)c(O)n1-c1ccccc1	PNC assembly inh inconclusive, HPGD inh inconclusive
Cc1ccc(C(=O)n2cnnc2N)cc1	PNC assembly inh inconclusive
CCN1C(=O)CC(N2CCC(Nc3ccc(OC)cc3)CC2)C1=O (configuration not stated)	ALDH1A1 block inconclusive
CCCn1cnc2c1c(=O)n(CCCCC(C)=O)c(=O)n2C	none (no result: PNC assembly inh)
NS(=O)(=O)c1ccc(N=Nc2ncccc2O)cc1	none (no result: PNC assembly inh)
Cc1ccc(NC(=O)COC(=O)Cc2csc(-c3cccc(F)c3)n2)cc1C	ALDH1A1 block 11µM, PNC assembly inh inconclusive
COc1cc(C(C[N+](=O)[O-])c2c(-c3ccccc3)cc3ccccn23)cc(OC)c1OC (configuration not stated)	ALDH1A1 block 3.5µM, HPGD inh inconclusive
COCCN(C(=O)C(F)(F)F)C(C(=O)NC1CCCCC1)c1ccco1 (configuration not stated)	ALDH1A1 block 4.7µM, PNC assembly inh inconclusive
Cn1ncc(Br)c1C(=O)N/N=C/c1ccc(OS(=O)(=O)c2ccccc2)cc1	ALDH1A1 block 25µM, PNC assembly inh -80
NS(=O)(=O)c1ccc(CCNC(=O)C2CCN(S(=O)(=O)c3ccc(Br)s3)CC2)cc1	none (no result: PNC assembly inh, HPGD inh)
CCN(CC)S(=O)(=O)c1ccc(Cl)nc1	none (no result: PNC assembly inh, HPGD inh)
Cc1cc(C)c(C)c(S(=O)(=O)NCC(=O)Nc2sc3c(c2C(N)=O)CCCC3)c1C	ALDH1A1 block inconclusive
C#CC[N+]1(CC#Cc2ccccc2)CCOCC1	PNC assembly inh inconclusive
CC(C)c1ccc2c(c1)C1Cc3ccccc3C1N2 (configuration not stated)	ALDH1A1 block inconclusive, HPGD inh inconclusive
C=CCn1c(=S)[nH]c2sc3c(c2c1=O)CCC3	ALDH1A1 block 11µM, PNC assembly inh -109, HPGD inh 32µM
O=C(NCc1ccco1)c1ccc2c(=O)n(Cc3ccco3)c(SCC(=O)N3CCCC3)nc2c1	ALDH1A1 block inconclusive, PNC assembly inh inconclusive
O=C1C2C3C=CC(C4CC34)C2C(=O)N1/N=C/c1c[nH]c2ccccc12 (configuration not stated)	none (no result: PNC assembly inh, HPGD inh)
COc1ccc(C2C(C(=O)N3CCCCC3)CC(=O)N2c2ccc(OC)cc2)cc1 (configuration not stated)	ALDH1A1 block 14.1µM
Cc1ccc(-n2c(C)cc(/C=N/NC(=O)c3ccncc3)c2C)cc1	ALDH1A1 block inconclusive
O=C1C=C[C@@H](O)[C@H]2[C@@H]3C(=O)N(Cc4ccccc4)C(=O)[C@@H]3CC[C@H]12	ALDH1A1 block 3.2µM (no result: PNC assembly inh, HPGD inh)
COc1ccc(Nc2nc(-c3sc(NC(C)=O)nc3C)cs2)cc1	ALDH1A1 block 31.6µM, HPGD inh inconclusive
